Measured values from PubChem BioAssay (NCI).
This is part of a sample that, as a whole, favours compounds with a hit. Of some 79,000 tested, about 15% had one in any assay. Activity calls are given as the source filed them. Cut-off read from the data, not from the text of the source: active = growth inhibition above about 70%; inactive = the rest.

Experiments:
[1] = NCI Yeast Anticancer Drug Screen. Data for the rad52 strain (AID 147);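 note: 0% = growth of vehicle-treated control cultures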; details: S. cerevisiae rad52 mutant growth inhibition, stronger effect = higher value
How it was run: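 Read-out: growth inhibition versus vehicle-treated controls. Cells were a DNA repair-deficient yeast strain treated with compounds.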

[2] = NCI Yeast Anticancer Drug Screen. Data for the wt1 strain (AID 149);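 note: 0% = growth of vehicle-treated wt1 cultures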; details: S. cerevisiae wt1 strain (SPY 50644) growth inhibition, stronger effect = higher value
How it was run: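 The wt1 strain was treated with compounds, and growth was compared with vehicle-treated cultures to give inhibition.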

[3] = NCI Yeast Anticancer Drug Screen. Data for the rad50EPP+ strain (AID 151);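 note: 0% = growth of vehicle-treated control cultures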; details: S. cerevisiae rad50 mutant strain, stronger effect = higher value
How it was run: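 Growth inhibition read against vehicle controls in rad50EPP+ yeast, a strain altered in DNA damage repair, after compound exposure.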

[4] = NCI Yeast Anticancer Drug Screen. Data for the mgt1 strain (AID 153); details: S. cerevisiae mgt1 mutant growth inhibition, stronger effect = higher value
How it was run: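 mgt1 yeast grown with test compound; read-out is growth inhibition versus vehicle-treated cultures.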

[5] = NCI Yeast Anticancer Drug Screen. Data for the rad50 strain (AID 155);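 note: 0% = growth of vehicle-only cultures of the same strain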; details: S. cerevisiae rad50 strain growth inhibition, stronger effect = higher value
How it was run: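 Cells are treated with compound, grown, and their growth is then scored against vehicle-only cultures of the same repair-deficient yeast strain.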

[6] = NCI Yeast Anticancer Drug Screen. Data for the mec2-1 strain (AID 157); details: S. cerevisiae mec2-1 strain, stronger effect = higher value
How it was run: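 Yeast mec2-1 mutant treated with compound. Readout: growth inhibition vs vehicle controls.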

[7] = NCI Yeast Anticancer Drug Screen. Data for the rad14 strain (AID 159);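 note: 0% = growth of vehicle-treated control cultures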; details: S. cerevisiae rad14 strain growth inhibition, stronger effect = higher value
How it was run: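 Readout: yeast growth inhibition, referenced to vehicle-only cultures. Strain bears a defined alteration in DNA damage repair.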

[8] = NCI Yeast Anticancer Drug Screen. Data for the sgs1 mgt1 strain (AID 161);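 note: 0% = growth of cultures given vehicle only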; details: S. cerevisiae sgs1 mgt1 strain, stronger effect = higher value
How it was run: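 Mutant yeast exposed to compound; growth scored against vehicle-only wells.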

[9] = NCI Yeast Anticancer Drug Screen. Data for the CLN2oe strain (AID 163);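 note: 0% = growth of vehicle-only control cultures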; details: S. cerevisiae CLN2oe strain, stronger effect = higher value
How it was run: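 Read-out: yeast growth inhibition, expressed relative to vehicle-only controls. The strain bears an engineered cell-cycle alteration.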

[10] = NCI Yeast Anticancer Drug Screen. Data for the cln2 rad14 strain (AID 165);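 note: 0% = growth equal to vehicle treated cultures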; details: S. cerevisiae cln2 rad14 strain, stronger effect = higher value
How it was run: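 cln2 rad14 yeast strain; compound exposure; growth inhibition read vs vehicle controls.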

[11] = NCI Yeast Anticancer Drug Screen. Data for the bub3 strain (AID 167); details: S. cerevisiae bub3 mutant strain, stronger effect = higher value
How it was run: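 Part of a panel of yeast mutants defective in DNA damage repair or cell cycle regulation. Each strain is grown with compound, and inhibition is calculated relative to solvent-treated cultures.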

[12] = NCI Yeast Anticancer Drug Screen. Data for the wt2 strain (AID 169);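 note: 0% = growth of vehicle-treated yeast cultures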; details: S. cerevisiae wt2 strain growth inhibition, stronger effect = higher value
How it was run: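 Read-out: growth inhibition versus vehicle-treated control cultures after compound exposure of the yeast strain.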

[13] = NCI Yeast Anticancer Drug Screen. Data for the mlh1 strain (AID 171);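 note: 0% = growth of vehicle-treated control cultures of the same strain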; details: S. cerevisiae mlh1 strain growth inhibition, stronger effect = higher value
How it was run: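 Read-out: growth inhibition versus vehicle controls. Strain: engineered yeast with a defined DNA repair or cell cycle defect, compound-treated.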

[14] = NCI Yeast Anticancer Drug Screen. Data for the sgs1 strain (AID 173);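 note: 0% = growth of vehicle-only control cultures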; details: S. cerevisiae sgs1 mutant, stronger effect = higher value
How it was run: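 Read-out: yeast growth inhibition relative to vehicle controls, following compound exposure of a strain with a defined DNA repair/cell cycle alteration.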

[15] = NCI Yeast Anticancer Drug Screen. Data for the mlh1 rad18 strain (AID 175); details: S. cerevisiae mlh1 rad18 strain growth inhibition, stronger effect = higher value
How it was run: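 Yeast w/ defined DNA-repair lesions; compound exposure; growth vs vehicle controls → % inhibition.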

[16] = at 5.0 µM (retest, dose inferred, filed as 0.5)
[17] = at 50.0 µM (retest, dose inferred, filed as 5.0)

Measured: growth inhibition

O/N=c1/ccn(O)c2ccccc12
inactive: [1]; at 1.2 µM 49% | [2]; at 1.2 µM 0% | [2]; at 3.7 µM 8% | [2]; at 11.0 µM 20% | [2]; at 33.0 µM 43% | [2]; at 100.0 µM 61% | [4]; at 1.2 µM -1% | [4]; at 3.7 µM 7% | [4]; at 11.0 µM 23% | [4]; at 33.0 µM 51% | [6]; at 1.2 µM 51% | [9]; at 1.2 µM -8% | [9]; at 3.7 µM -5% | [9]; at 11.0 µM 8% | [9]; at 33.0 µM 37% | [9]; at 100.0 µM 58% | [11]; at 1.2 µM -5% | [11]; at 3.7 µM 5% | [11]; [16] 11% | [11]; at 11.0 µM 24% | [11]; at 33.0 µM 54% | [12]; at 1.2 µM -1% | [12]; at 3.7 µM 14% | [12]; at 11.0 µM 20% | [12]; at 33.0 µM 39% | [12]; at 100.0 µM 58% | [13]; at 1.2 µM 2% | [13]; at 3.7 µM 15% | [13]; at 11.0 µM 30% | [13]; at 33.0 µM 53%
active: [1]; at 3.7 µM 91% | [1]; at 11.0 µM 95% | [1]; at 33.0 µM 96% | [1]; at 100.0 µM 95% | [3]; at 1.2 µM 87% | [3]; at 3.7 µM 96% | [3]; at 11.0 µM 97% | [3]; at 33.0 µM 97% | [3]; at 100.0 µM 97% | [4]; at 100.0 µM 84% | [5]; at 1.2 µM 74% | [5]; at 3.7 µM 96% | [5]; [16] 89% | [5]; at 11.0 µM 95% | [5]; at 33.0 µM 96% | [5]; [17] 95% | [5]; at 50.0 µM 96.3% | [5]; at 100.0 µM 96% | [6]; at 3.7 µM 97% | [6]; [16] 94% | [6]; at 11.0 µM 98% | [6]; at 33.0 µM 98% | [6]; [17] 98% | [6]; at 50.0 µM 97.5% | [6]; at 100.0 µM 98% | [7]; at 1.2 µM 96% | [7]; at 3.7 µM 99% | [7]; at 11.0 µM 99% | [7]; at 33.0 µM 99% | [7]; at 100.0 µM 99% | [8]; [16] 87% | [8]; [17] 95% | [8]; at 50.0 µM 97% | [10]; [16] 98% | [10]; [17] 99% | [10]; at 50.0 µM 98.8% | [11]; [17] 72% | [11]; at 50.0 µM 83.2% | [11]; at 100.0 µM 79% | [13]; at 100.0 µM 83% | [14]; at 1.2 µM 85% | [14]; at 3.7 µM 94% | [14]; at 11.0 µM 96% | [14]; at 33.0 µM 96% | [14]; at 100.0 µM 96% | [15]; [16] 82% | [15]; [17] 97% | [15]; at 50.0 µM 97.5%

O=C(C#Cc1ccccc1)Nc1ccccc1
inactive: [1]; at 1.2 µM -14% | [1]; at 3.7 µM -11% | [1]; at 11.0 µM -7% | [1]; at 33.0 µM 23% | [2]; at 1.2 µM -1% | [2]; at 3.7 µM -10% | [2]; at 11.0 µM -6% | [2]; at 33.0 µM 6% | [3]; at 1.2 µM -4% | [3]; at 3.7 µM 4% | [3]; at 11.0 µM 37% | [4]; at 1.2 µM -5% | [4]; at 3.7 µM -10% | [4]; at 11.0 µM -4% | [4]; at 33.0 µM 58% | [5]; at 1.2 µM -20% | [5]; at 3.7 µM -25% | [5]; [16] -147% | [5]; at 11.0 µM -17% | [5]; at 33.0 µM 52% | [5]; [17] 20% | [5]; at 50.0 µM 45.8% | [6]; at 1.2 µM -9% | [6]; at 3.7 µM -7% | [6]; [16] -48% | [6]; at 11.0 µM -8% | [6]; at 33.0 µM -2% | [6]; [17] -29% | [6]; at 50.0 µM 33.6% | [7]; at 1.2 µM -3% | [7]; at 3.7 µM -9% | [7]; at 11.0 µM 4% | [7]; at 33.0 µM 67% | [8]; [16] -57% | [8]; [17] 67% | [8]; at 50.0 µM 64.7% | [9]; at 1.2 µM -10% | [9]; at 3.7 µM -13% | [9]; at 11.0 µM -14% | [9]; at 33.0 µM -5% | [10]; [16] -64% | [10]; [17] -42% | [10]; at 50.0 µM -13.2% | [11]; at 1.2 µM -10% | [11]; at 3.7 µM -7% | [11]; [16] -74% | [11]; at 11.0 µM -7% | [11]; at 33.0 µM 24% | [11]; [17] -6% | [11]; at 50.0 µM 15.4% | [12]; at 1.2 µM -9% | [12]; at 3.7 µM -4% | [12]; at 11.0 µM 19% | [13]; at 1.2 µM -15% | [13]; at 3.7 µM -12% | [13]; at 11.0 µM -9% | [14]; at 1.2 µM -9% | [14]; at 3.7 µM -3% | [14]; at 11.0 µM 33%
active: [1]; at 100.0 µM 97% | [2]; at 100.0 µM 95% | [3]; at 33.0 µM 70% | [3]; at 100.0 µM 92% | [4]; at 100.0 µM 97% | [5]; at 100.0 µM 97% | [6]; at 100.0 µM 80% | [7]; at 100.0 µM 97% | [9]; at 100.0 µM 94% | [11]; at 100.0 µM 97% | [12]; at 33.0 µM 90% | [12]; at 100.0 µM 99% | [13]; at 33.0 µM 72% | [13]; at 100.0 µM 98% | [14]; at 33.0 µM 88% | [14]; at 100.0 µM 99%
